24 compounds from the supplement of paper PMC6522484 can be followed below.

± gives the standard deviation of the averaged measurements.

In test [1] the test system is DLD1. As to the kind of experiment: cell viability (CellTiter-Glo) relative to plate median (fraction of plate median); higher = more viable cells. To be noted: 5 µM; treatment time 24 h; reporter: 7TFP. Summed up:
(§1)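 Colorectal cancer cell lines stably transduced with lentiviral TCF/Wnt firefly luciferase reporters (7TFP or TCF4/Wnt) were seeded in 384-well plates. 24 h later they received library compounds at a final 5 µM for 24 h. Parallel plates were read for firefly luciferase or CellTiterGlo luminescence on a Tecan F500 reader. Each well's signal was normalised to the plate median (webcellHTS2, additive, no log transformation), and the mean of two independent replicates is reported.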
Background: Cellular ATP, detected with luciferase, serves as a proxy for viable cell number.

Another test relates to HCT116. Described as above. To be noted: 5 µM; treatment time 24 h; reporter: TCF4/Wnt. Summed up: as §1
In test [2] the test system is SW480. The test is described as above. Conditions: 5 µM; treatment time 24 h; reporter: 7TFP. The essentials: as §1
In test [3] the test system is DLD1. The test is described as follows: TCF/Wnt firefly luciferase reporter signal relative to plate median (fraction of plate median); higher = higher Wnt reporter signal. To be noted: 5 µM; treatment time 24 h; reporter: 7TFP. Summed up: as §1
In general terms: Reporter assays use an easily measured gene product as a stand-in for the process of interest.

Test [4] concerns SW480. The description is as above. Conditions: 5 µM; treatment time 24 h; reporter: 7TFP. Summed up:
as §1

Regarding `CC(C)=CCC[C@]1(C)C=Cc2c(O)c3c(c(CC=C(C)C)c2O1)O[C@]12C(=C[C@@H]4C[C@H]1C(C)(C)O[C@@]2(C/C=C(/C)C(N)=O)C4=O)C3=O`, the results for the cell viability in the test on DLD1 [1], with HCT116 and in the test with SW480 [2] were 0.976 ± 0.049, 0.9335 ± 0.00071 and 1.03 ± 0.021, respectively. Moreover, the “TCF/Wnt firefly luciferase reporter signal” value amounted to 0.947 ± 0.011 in the test on DLD1 [3] and 0.895 ± 0.1 in the test with SW480 [4].

Turning to `C[C@H](N)[C@H](O)c1ccc(O)c(O)c1`, the figures for the cell viability in the test with DLD1 [1], in the test with HCT116 and in the test on SW480 [2] were 0.971 ± 0.042, 1.05 ± 0.057 and 1.09 ± 0.17, respectively. For the same compound, the “TCF/Wnt firefly luciferase reporter signal” value in the test with DLD1 [3] was 1.004 ± 0.0085; with SW480 [4] it was 0.9685 ± 0.0078.

`C[C@@H]1C[C@@H]([C@H](O)CC2CC(=O)NC(=O)C2)C(=O)[C@@H](C)C1`: the cell viability came to 0.892 ± 0.059 in the test with DLD1 [1], 0.5955 ± 0.0035 with HCT116 and 0.967 ± 0.076 in the test with SW480 [2]. The “TCF/Wnt firefly luciferase reporter signal” value was determined as 0.387 ± 0.088 in the test on DLD1 [3] and 0.665 ± 0.15 with SW480 [4].

Turning to `CC(=O)Oc1c2c(c(CC=C(C)C)c3c1C(=O)C1=C[C@@H]4CC5C(C)(C)OC(C/C=C(\C)C(=O)O)(C4=O)[C@@]15O3)OC(C)(CCC=C(C)C)C=C2` (stereo not given in full), the cell viability amounted to 0.809 ± 0.046 with DLD1 [1], 0.933 ± 0.047 with HCT116 and 0.913 ± 0.08 with SW480 [2]. Also, the figures for the “TCF/Wnt firefly luciferase reporter signal” value with DLD1 [3] and with SW480 [4] were 0.706 ± 0.067 and 0.814 ± 0.26, respectively.

Consider `COc1ccc2c(c1OC)C(=O)O[C@H]2[C@H]1c2cc3c(cc2CCN1C)OCO3`, for which the cell viability was found to be 1.06 ± 0.09 in the test with DLD1 [1], 1.04 ± 0.061 with HCT116 and 0.9915 ± 0.0078 with SW480 [2]. The “TCF/Wnt firefly luciferase reporter signal” value with DLD1 [3] was 1.08 ± 0.028; in the test on SW480 [4] it was 1.03 ± 0.069.

Take `N#Cc1nn(-c2c(Cl)cc(C(F)(F)F)cc2Cl)c(N)c1[S+]([O-])C(F)(F)F` (stereo not given): the cell viability in the test on DLD1 [1] was determined as 1.02 ± 0.045; with HCT116, 1.04 ± 0.028; in the test on SW480 [2], 1.005 ± 0.0071. Further, the “TCF/Wnt firefly luciferase reporter signal” value is 1.01 ± 0.05 in the test with DLD1 [3] and 1.015 ± 0.0071 with SW480 [4].

Regarding `C[C@H]1O[C@H](O[C@H]2[C@H](O)[C@@H](O)[C@@H](O)[C@H](O)[C@@H]2O)[C@@H](N)C[C@@H]1NC(=N)C(=O)O`, the cell viability was 0.989 ± 0.086 in the test with DLD1 [1], 1.06 ± 0.035 with HCT116 and 1.035 ± 0.0071 with SW480 [2]. Besides, the “TCF/Wnt firefly luciferase reporter signal” value came out at 1.03 ± 0.028 in the test with DLD1 [3] and 0.949 ± 0.086 in the test with SW480 [4].

For `CSc1nc(NC(C)C)nc(NC(C)C)n1`, the cell viability with DLD1 [1] came to 0.9725 ± 0.0035; with HCT116, 0.92 ± 0.11; with SW480 [2] it was 1 ± 0.014. Besides, the results for the “TCF/Wnt firefly luciferase reporter signal” value in the test on DLD1 [3] and in the test on SW480 [4] were 1.06 and 1.07 ± 0.014, respectively.

Regarding `CN1[C@@H]2CC[C@H]1C[C@@H](OC(c1ccccc1)c1ccccc1N)C2` (stereo not given in full), the cell viability stood at 0.982 ± 0.096 in the test with DLD1 [1], 0.954 ± 0.0085 in the test on HCT116 and 1.03 ± 0.028 with SW480 [2]. Also, the “TCF/Wnt firefly luciferase reporter signal” value in the test on DLD1 [3] came to 0.999 ± 0.16; in the test on SW480 [4], 0.8705 ± 0.0035.

As to `CC[N+]1(C)CCCC(OC(=O)C(O)(c2ccccc2)c2ccccc2)C1` (stereo not given), the cell viability in the test on DLD1 [1] turned out to be 0.945 ± 0.0014; in the test on HCT116 it was 0.949 ± 0.087; in the test on SW480 [2] it was 0.933 ± 0.091. Also, the “TCF/Wnt firefly luciferase reporter signal” value in the test on DLD1 [3] was found to be 0.857 ± 0.0071; with SW480 [4] it was 0.958 ± 0.06.

In the case of `C[C@@H]1C[C@H](C)C[C@H](C)[C@@H](O)CC(=O)O[C@H]([C@@H]2CCC[C@H]2C(=O)O)C/C=C/C=C(/C#N)[C@H](O)[C@@H](C)C1` [Borrelidin], the cell viability in the test on DLD1 [1] turned out to be 0.894 ± 0.067; with HCT116 it was 0.817 ± 0.18; with SW480 [2], 1.01 ± 0.02. Further, the “TCF/Wnt firefly luciferase reporter signal” value in the test on DLD1 [3] amounted to 0.989 ± 0.059; in the test with SW480 [4], 1.06 ± 0.095.

For `COc1cc(OC)c(OC)cc1C=O`, the cell viability amounted to 0.981 ± 0.13 in the test with DLD1 [1], 1.01 ± 0.035 with HCT116 and 0.988 ± 0.06 with SW480 [2]. In addition, the “TCF/Wnt firefly luciferase reporter signal” value in the test on DLD1 [3] came to 0.925 ± 0.0042; in the test with SW480 [4] it was 0.963 ± 0.04.

Regarding `CC1(C)C(=O)C=C[C@]2(C)[C@H]3CC[C@@]4(C)[C@H](c5ccoc5)OC(=O)[C@H]5O[C@]54[C@]3(C)[C@H](O)C[C@@H]12`, the cell viability in the test on DLD1 [1] stood at 1.01 ± 0.12; in the test with HCT116 it was 1.08 ± 0.028; in the test on SW480 [2], 0.989 ± 0.016. Besides, the “TCF/Wnt firefly luciferase reporter signal” value in the test on DLD1 [3] stood at 0.904 ± 0.028; in the test with SW480 [4], 0.972 ± 0.097.

Turning to `CC(=O)NC1CCSC1=O` (stereo not given), the figures for the cell viability with DLD1 [1], in the test on HCT116 and in the test on SW480 [2] were 1.03 ± 0.055, 1.01 ± 0.019 and 1.03 ± 0.028, respectively. Further, the “TCF/Wnt firefly luciferase reporter signal” value in the test on DLD1 [3] worked out at 1.02 ± 0.12; with SW480 [4], 0.902 ± 0.12.

Consider `CN(C)C(=O)Oc1ccc[n+](C)c1`, for which the cell viability in the test on DLD1 [1] turned out to be 1.04 ± 0.042; in the test on HCT116, 1.04 ± 0.11; in the test on SW480 [2], 1.02. Moreover, the “TCF/Wnt firefly luciferase reporter signal” value is 1.08 ± 0.078 in the test with DLD1 [3] and 1.05 ± 0.035 with SW480 [4].

On to `C[C@]12CC[C@H]3[C@@H](CC[C@]4(O)C[C@@H](O)CC[C@]34C=O)[C@@]1(O)CC[C@@H]2C1=CC(=O)OC1`, for which the cell viability was determined as 0.579 ± 0.021 in the test with DLD1 [1], 0.502 ± 0.12 with HCT116 and 0.746 ± 0.046 with SW480 [2]. For the same compound, the “TCF/Wnt firefly luciferase reporter signal” value with DLD1 [3] came to 0.226 ± 0.12; in the test on SW480 [4] it was 0.58 ± 0.054.

As to `CC(C)(O)[C@@H]1[C@H]2OC(=O)[C@@H]1[C@]1(O)C[C@H]3O[C@]34C(=O)O[C@H]2[C@]14C`, the cell viability was 1.03 ± 0.046 in the test on DLD1 [1], 0.949 ± 0.021 with HCT116 and 1.025 ± 0.0071 in the test with SW480 [2]. Besides, the “TCF/Wnt firefly luciferase reporter signal” value was determined as 1.02 ± 0.17 in the test with DLD1 [3] and 1.04 ± 0.089 in the test with SW480 [4].

Turning to `CN[C@@H]1[C@@H](O)[C@@H](O[C@@H]2[C@@H](O)[C@H](O[C@H]3O[C@H]([C@@H](C)O)[C@@H](O)[C@H](O)[C@H]3N)[C@@H](N)C[C@H]2N)OC[C@]1(C)O`, the cell viability with DLD1 [1] amounted to 1.075 ± 0.0071; in the test on HCT116, 1.04 ± 0.035; with SW480 [2] it was 1.08 ± 0.071. For the same compound, the “TCF/Wnt firefly luciferase reporter signal” value was 0.964 ± 0.12 in the test with DLD1 [3] and 1.08 ± 0.085 with SW480 [4].

As for `CC(=O)O[C@@H]1CC2C(C)(C)[C@H](O)C=C[C@]2(C)C2CC[C@]3(C)C(=CC(=O)O[C@H]3c3ccoc3)[C@@]21C` (stereo partly drawn) [3-alpha-HYDROXYDEOXYGEDININ], the cell viability in the test with DLD1 [1] is 1.08 ± 0.092; in the test on HCT116, 1.11 ± 0.014; in the test with SW480 [2], 1.08 ± 0.11. Moreover, the “TCF/Wnt firefly luciferase reporter signal” value in the test on DLD1 [3] amounted to 1.04 ± 0.097; in the test with SW480 [4], 0.943 ± 0.076.

As to `CC(C)[N+](C)(CCC(C(N)=O)(c1ccccc1)c1ccccc1)C(C)C`, the values for the cell viability in the test on DLD1 [1], with HCT116 and in the test with SW480 [2] were 1.045 ± 0.0071, 1.055 ± 0.0071 and 0.996 ± 0.0057, respectively. Also, the “TCF/Wnt firefly luciferase reporter signal” value in the test with DLD1 [3] is 1.02 ± 0.12; with SW480 [4], 1.03 ± 0.042.

For the compound `C/C=C(/C)C(=O)O[C@H]1CC[C@@]2(C)[C@@H]3CC[C@H]4[C@]5(O)C[C@H](O)[C@@]6(O)[C@@H](CN7C[C@@H](C)CC[C@H]7[C@@]6(C)O)[C@]5(O)C[C@@]42O[C@]13O`, the cell viability came to 0.994 ± 0.037 with DLD1 [1], 0.995 ± 0.021 in the test on HCT116 and 0.946 ± 0.017 with SW480 [2]. Besides, the “TCF/Wnt firefly luciferase reporter signal” value with DLD1 [3] turned out to be 0.952 ± 0.036; in the test on SW480 [4], 0.9235 ± 0.0078.

Consider `CC(C)c1ccc2c(c1O)CC[C@H]1C3=C(CC[C@]21C)C(=O)OC3`, for which the cell viability was 1.1 ± 0.042 with DLD1 [1], 1.1 ± 0.099 with HCT116 and 1.09 with SW480 [2]. The “TCF/Wnt firefly luciferase reporter signal” value in the test on DLD1 [3] amounted to 1.04 ± 0.19; in the test on SW480 [4], 1.06.

With `CNc1ccccc1C(=O)O`, the cell viability in the test with DLD1 [1] amounted to 0.923 ± 0.12; in the test on HCT116, 0.85 ± 0.12; in the test with SW480 [2] it was 1.004 ± 0.0085. Besides, the “TCF/Wnt firefly luciferase reporter signal” value in the test on DLD1 [3] came to 0.931 ± 0.088; in the test on SW480 [4], 1.1 ± 0.078.

As for `CCCCCCCCCCCCOC(=O)[C@H]1OC(=O)[C@H](O)[C@H]1C(=O)OO` [Cinatrin C1], the results for the cell viability in the test on DLD1 [1], in the test with HCT116 and with SW480 [2] were 1.03 ± 0.11, 1.02 ± 0.033 and 0.995 ± 0.035, respectively. For the same compound, the “TCF/Wnt firefly luciferase reporter signal” value with DLD1 [3] stood at 0.905 ± 0.054; in the test with SW480 [4], 0.977 ± 0.033.
